A short description of assay [1]: qHTS profiling of the MIPE4 collection as inhibitors of Plasmodium falciparum (DD2) proliferation (AID 743345; call rule not given here). The settings on record: P. falciparum Dd2 in erythrocytes, SYBR Green DNA, 72 h; at 28.5 µM (top of the series) unless noted. In a few lines:
(§1)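 Parasite DNA was quantified by SYBR Green I fluorescence (ex 485, em 535 nm) after overnight lysis in saponin/Triton buffer at room temperature. Cultures at 0.3% parasitemia and 2.5% hematocrit were first exposed to compound for 72 h at 37 C; signals were normalised to artemisinin (0.29 uM) and vehicle wells.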
For orientation: qHTS replaces the single test concentration by a dilution series.

Assay [2] can be described thus: qHTS profiling of the MIPE4 collection as inhibitors of Plasmodium falciparum (DD2) proliferation (Rep 2) (AID 743346; call rule not given here). The settings on record: P. falciparum Dd2 in erythrocytes, SYBR Green DNA, 72 h; at 28.5 µM (top of the series) unless noted. Summed up: as §1
A short description of assay [3]: qHTS profiling of the MIPE4 collection as inhibitors of Plasmodium falciparum (HB3) proliferation (AID 743347; call rule not given here;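 note: plate controls were DMSO vehicle wells for no effect and artemisinin wells for full effect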). The settings on record: P. falciparum HB3 in erythrocytes, SYBR Green DNA, 72 h; at 28.5 µM (top of the series) unless noted. In a few lines:
as §1

Assay [4] can be described thus: High-throughput drug toxicity screening in the BPDCN cell line Gen2.2 (AID 1224824; call rule not given here;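 note: cells exposed to compounds for 48 h before reading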). The settings on record: Gen2.2 BPDCN cells; at 45.8 µM (top of the series) unless noted. In a few lines:
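Seed 500 exponentially growing Gen2.2 cells/well; add compounds by pin tool; incubate 48 h, 37 °C, 5% CO2; add CellTiter-Glo, 15 min RT; read luminescence. % activity vs DMSO (100%) and bortezomib (0%).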

Assay [5] can be described thus: High-throughput drug toxicity screening in the BPDCN cell line Cal-1 (AID 1224825; call rule not given here). The settings on record: Cal-1 BPDCN cell viability, qHTS; at 45.8 µM (top of the series) unless noted. Summed up:
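CellTiter-Glo luminescence after 48 h compound exposure; percent activity scaled with DMSO as 100% and bortezomib (9.2 uM final) as 0%. Cal-1 cells seeded at 500/well in RPMI, 10% FBS, no phenol red.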

Assay [6] in a line: qHTS assay for measurement of the activity of small molecule inhibitors on Zika virus induced Caspase-3 activity in human iPSC derived neural progenitor cells (hNPCs) (AID 1224857). Note: nearly all actives have a fitted effect of over 65% in size. Note: potency is the fitted concentration of half-maximal effect. In a few lines:
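Pretreat hNPCs with compound 1 h; infect ZIKV 2 FFU/cell; 6 h 37 C, 5% CO2; Caspase-Glo 3/7, 30 min RT; luminescence; normalize to no-virus and virus-only wells.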

Assay [7] in a line: qHTS assay for measurement of the activity of small molecule inhibitors on Zika virus induced Caspase-3 activity in human astrocytoma cells (AID 1224859).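 Note: plate controls were ZIKV-infected untreated cells for no effect and uninfected cells for full effect.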 In a few lines:
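Human SNB-19 astrocytoma cells in RPMI 1640 with 10% FBS receive compound one hour ahead of Zika virus at 2 FFU/cell. After 6 h infection, caspase-3/7 activity is detected by Caspase-Glo luminescence.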

The nature of assay [8]: qHTS Screen of the MIPE 4.0 Collection Against Ewings Sarcoma (RDES) (AID 1259252). Note: nearly all actives have a fitted effect of over 35% in size. Note: potency is the fitted concentration of half-maximal effect. In a few lines: (§2)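 Dose series incubated 48 h with cells in RPMI plus 5% FBS, glutamine and penicillin/streptomycin; cell viability then quantified via CellTiter-Glo.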
Assay [9] can be described thus: qHTS Screen of the MIPE 4.0 Collection Against Ewings Sarcoma (TC71) (AID 1259253). Note: nearly all actives have a fitted effect of over 40% in size. Note: potency is the fitted concentration of half-maximal effect. Summed up:
as §2

Assay [10] can be described thus: qHTS Screen of the MIPE 4.0 Collection Against Ewings Sarcoma (EW8) (AID 1259255).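 For viability: 100% = DMSO-treated cells and 0% = medium-only wells without cells.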 Note: nearly all actives have a fitted effect of over 35% in size. Note: potency is the fitted concentration of half-maximal effect. In a few lines: as §2
Assay [11] is described as follows: qHTS Screen of the MIPE 4.0 Collection Against Ewings Sarcoma (TC32) (AID 1259256). Note: nearly all actives have a fitted effect of over 45% in size. Note: potency is the fitted concentration of half-maximal effect. Summed up: as §2
The nature of assay [12]: qHTS assay to identify small molecule inhibitors of chordoma cells - UCH-1 (AID 1259355). Note: % is set by controls: 0 for no effect and ±100 for the full control effect; nearly all actives have a fitted effect of over 55% in size. In a few lines:
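Screening used approved and investigational drugs in 15-point titration against 800 seeded cells per well. A fixed combination of auranofin with camptothecin, doxorubicin, rubitecan and topotecan followed compound addition, and growth was scored by CellTiter-Glo after 48hr.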

The nature of assay [13]: qHTS assay to identify small molecule inhibitors of chordoma cells - UCH-2 (AID 1259356). Note: % is set by controls: 0 for no effect and ±100 for the full control effect.
The nature of assay [14]: P-glycoprotein substrates identified in KB-3-1 adenocarcinoma cell line, qHTS therapeutic library screen (AID 1346986). Note: nearly all actives have a fitted effect of over 60% in size. Summed up: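 Viability by CellTiter-Glo after 72 h compound exposure at 37 degree C, 5% CO2. Cytotoxic call: curve class -1.1 to -2.4, maximum response >50%, AC50 < 10 uM, compared across KB-3-1 and P-gp-overexpressing KB-8-5-11.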

Results filed as inconclusive are left out. The source made the active and inactive calls. Unless noted, calls come from the whole dose curve; as a rule, active = well fitted curve in the direction sought with a large enough effect; inconclusive = small, poorly fitted or top-dose-only effect, or another doubt; inactive = no such curve, though single readings can be large; an effect the other way counts as inactive or inconclusive.

Take `C[C@H](Cn1cnc2c(N)ncnc21)OCP(=O)(O)O`: in assay [1], the parasite growth remaining, % of DMSO control (lower = more inhibition) came to 112%. In assay [2], the parasite growth, % of control (lower = inhibition) turned out to be 107%. In assay [3], the growth, % of control was found to be 612%. Besides, the cell viability, % of control (lower = more cytotoxic) in [4] was 168%. In addition, the viability (% of control) in assay [5] came to 130%. The Potency entry in [6], in assay [7], in assay [8], in assay [9], in assay [10] and in [11] was “inactive” each time. Moreover, the Potency result in assay [12], in assay [13] and in assay [14] was “inactive” throughout.
`CCC(C)(Oc1ccc(C2(c3ccc(OC(C)(CC)C(=O)O)cc3)CCCCC2)cc1)C(=O)O` (configuration not stated): the parasite growth remaining, % of DMSO control (lower = more inhibition) in assay [1] is 98.3%. The parasite growth, % of control (lower = inhibition) in assay [2] was found to be 73.7%. This compound came in with a growth, % of control in [3] of 107%. In addition, in [4], the cell viability, % of control (lower = more cytotoxic) was 148%. In addition, the viability (% of control) in assay [5] was 136%. In addition, the Potency result in [6], in [7], in assay [8], in assay [9], in assay [10] and in assay [11] was “inactive” throughout. For the same compound, the Potency result in [12], in assay [13] and in assay [14] was “inactive” in each case.
Consider `CN(C)C(=O)[C@H](O)[C@H](Cc1ccccc1)NC(=O)c1cc2cc(Cl)ccc2[nH]1`, for which, in [1], the parasite growth remaining, % of DMSO control (lower = more inhibition) came out at 54.1%. In addition, in assay [2], the parasite growth, % of control (lower = inhibition) was found to be 13.9%. The growth, % of control in assay [3] worked out at 2.28%. In addition, the cell viability, % of control (lower = more cytotoxic) in assay [4] was determined as 238%. Further, the viability (% of control) in assay [5] is 43.4%. In addition, the Potency result in assay [6], in assay [7] and in assay [14] was “inactive” each time. Further, the Potency is 18.7 µM (active) in [8], 16.6 µM (active) in assay [9] and 23.5 µM (active) in assay [10].
As for `CCN(CC)C(=S)SSC(=S)N(CC)CC`, in [1], the parasite growth remaining, % of DMSO control (lower = more inhibition) turned out to be 92.7%. Besides, the parasite growth, % of control (lower = inhibition) in assay [2] is 53.4%. Besides, in assay [3], the growth, % of control worked out at 64.3%. In addition, the cell viability, % of control (lower = more cytotoxic) in assay [4] came out at 6.77%. Moreover, the viability (% of control) in assay [5] was 3.25%. In addition, the Potency in assay [6] is 10 µM (active); in assay [8] it was 0.118 µM (active); in assay [9], 0.0132 µM (active); in assay [10], 0.0187 µM (active). Besides, the Potency entry in [7], in [11], in assay [12] and in [13] was “inactive” each time.
For the compound `N[C@@H](Cc1cc(I)c(Oc2cc(I)c(O)c(I)c2)c(I)c1)C(=O)O`, the parasite growth remaining, % of DMSO control (lower = more inhibition) in assay [1] was 89.9%. In addition, the parasite growth, % of control (lower = inhibition) in assay [2] came to 91.7%. This compound also showed a growth, % of control in assay [3] of 75.1%. In addition, in [4], the cell viability, % of control (lower = more cytotoxic) worked out at 163%. In addition, the viability (% of control) in [5] was 123%. In addition, the Potency result in assay [6], in [7], in assay [8], in [10], in assay [12] and in [13] was “inactive” each time. Besides, the Potency result in [14] was “inactive”. For the same compound, the Potency in assay [11] was 3.72 µM (active).
`Cc1cc2cc3c(C)cc(=O)oc3c(C)c2o1`: in assay [1], the parasite growth remaining, % of DMSO control (lower = more inhibition) amounted to 95.8%. In assay [2], the parasite growth, % of control (lower = inhibition) was 91.1%. The growth, % of control in assay [3] came out at 76.7%. The cell viability, % of control (lower = more cytotoxic) in [4] turned out to be 16.3%. Moreover, the viability (% of control) in assay [5] stood at 8.43%. For the same compound, the Potency entry in assay [6], in assay [7], in assay [12], in assay [13] and in [14] was “inactive” in each case. The results for the Potency in assay [8], in assay [9] and in assay [11] were 7.43 µM (active), 11.8 µM (active) and 16.6 µM (active), respectively.
As for `CCCCCCCCCCCCCCCCCCCCCCO`, the parasite growth remaining, % of DMSO control (lower = more inhibition) in assay [1] stood at 124%. For the same compound, in assay [2], the parasite growth, % of control (lower = inhibition) worked out at 137%. Moreover, the growth, % of control in assay [3] came to 105%. In addition, the cell viability, % of control (lower = more cytotoxic) in [4] came to 148%. In addition, the viability (% of control) in [5] was determined as 105%. Also, the Potency entry in assay [6], in assay [7], in [8], in assay [9], in assay [10] and in assay [11] was “inactive” throughout. Besides, the Potency entry in assay [12] and in [13] was “inactive” in each case.
As to `Cn1c(NCCN(CCO)CCCc2ccc([N+](=O)[O-])cc2)cc(=O)n(C)c1=O`, the parasite growth remaining, % of DMSO control (lower = more inhibition) in assay [1] is 76.1%. In addition, the parasite growth, % of control (lower = inhibition) in assay [2] was 7.33%. In addition, in assay [3], the growth, % of control was 9.64%. Moreover, the cell viability, % of control (lower = more cytotoxic) in assay [4] stood at 108%. Moreover, the viability (% of control) in [5] amounted to 67.6%. Besides, the Potency result in assay [6], in [7], in assay [12] and in assay [13] was “inactive” in each case. Also, the Potency was 20.9 µM (active) in assay [8] and 18.7 µM (active) in assay [9].

Source of the values: PubChem BioAssay (NCATS).
